# LEDGF integ inh – blocks HIV-1 LEDGF/p75-dependent DNA integration. inhibition, % at 3.7 µM. 0.64% of 370,000 active. TR-FRET IN-LEDGF/p75 DNA integration, Eu/Cy5;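 active = inhibition above the screen-wide mean plus 3 SD, cut at about 13% in these data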;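 also: signal is the Cy5 over europium emission ratio at 671 and 618 nm; 0% = plate median of compound wells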
# MBD2 DNA inh – MBD2-methylated oligo binding inhibition; Q9UBB5; TR-FRET, MBD2 binding to methylated oligonucleotide; inhibition, % at 4.4 µM; 0.31% of 370,000 active; AID 686964; in the data active = inhibition above about 13%
# Target sequence (Q9UBB5 whole entry, looked up): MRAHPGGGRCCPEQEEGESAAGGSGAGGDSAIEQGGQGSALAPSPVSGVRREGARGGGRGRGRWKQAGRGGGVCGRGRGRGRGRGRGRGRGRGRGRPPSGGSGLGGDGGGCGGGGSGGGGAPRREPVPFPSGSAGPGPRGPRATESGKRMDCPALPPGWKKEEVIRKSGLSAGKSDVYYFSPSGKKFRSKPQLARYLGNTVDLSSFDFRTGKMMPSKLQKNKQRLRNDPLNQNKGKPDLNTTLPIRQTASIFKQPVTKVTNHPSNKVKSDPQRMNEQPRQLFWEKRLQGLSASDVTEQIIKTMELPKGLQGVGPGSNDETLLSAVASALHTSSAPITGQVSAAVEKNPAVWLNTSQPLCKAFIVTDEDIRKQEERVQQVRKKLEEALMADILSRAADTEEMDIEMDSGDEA
# UHRF1 MBD2 ctr – blocks human UHRF1 binding to methylated DNA. Q96T88. UHRF1 binding to methylated oligo, TR-FRET. inhibition, % at 4.4 µM. 0.75% of 370,000 active. AID 687016; in the data active = inhibition above about 21%;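 also: UHRF1 SRA domain binding a hemimethylated CpG hairpin DNA probe; 0% = median of test compound wells and 100% = reference inhibitor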
# PRMT1 FP inh – PRMT1 (human) inhibition, primary screen; inhibition, % at 2.79 µM; 1.3% of 370,000 active; recombinant PRMT1, activity-based probe fluorescence polarization;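 active = inhibition above about 21% made by adding two undisclosed values, limit read from the data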
# The depositor's hits bear a star. Rows were chosen to be rich in hits. Some 2.5% of all compounds tested hit in one or more screens of this group.
SMILES,LEDGF integ inh,MBD2 DNA inh,UHRF1 MBD2 ctr,PRMT1 FP inh
C=CCN1C(=O)c2ccc(C(=O)N3CCN(S(=O)(=O)c4ccc(C(C)C)cc4)CC3)cc2C1=O,-4,4,5,2
N#C/C(C(=O)Nc1ccc(Cl)cc1)=C(/S)Nc1ccccc1,-1,3,-6,91*
CCCC#Cc1cnc2c(c1)C(=O)N([C@H](C)CO)C[C@H](C)[C@@H](CN(C)C(=O)CCN1CCCCC1)O2,4,12,24*,-2
Cc1sc(N)nc1C12CC3CC(CC(C3)C1)C2,-4,3,0,-1
O=C(Cn1cc(COC(=O)c2c3ccccc3cc3ccccc23)nn1)c1ccc(O)cc1,-6,10,20,12
CC(C)N(CC#CCC1(O)c2ccccc2-c2ccccc21)CCO,-1,12,28*,1
COc1ccc(B(O)O)c(CN2CCN(C(=O)OC(C)(C)C)CC2)c1,7,-1,5,3
O=C(Nc1ccc(OCc2ccccc2)cc1)c1ccccc1,1,6,65*,-3
O=C(O)c1cccn2c(=O)c3ccccc3nc12,-2,11,21*,4
[O-]/C(=C(\C(=S)Nc1cccc2ccccc12)[n+]1ccccc1)c1ccc(OC(F)F)cc1,-3,1,29*,9
Fc1ccc(CSc2nnc(CN3CCOCC3)n2-c2ccccc2)c(Cl)c1,0,-1,43*,-2
Cc1cccc(N2NC(=O)/C(=C/c3ccc(-c4ccc(Cl)c(C(=O)O)c4)o3)C2=O)c1,5,6,31*,6
O=C1/C(=C\c2ccco2)CCC/C1=C\c1ccco1,71*,19*,56*,22*
O=C1CCN2C=Nc3cccc4ccc1c2c34,4,-21,-99,124*
CCCCCCOc1ccc(N2C(=O)CC(N3CCC(C(=O)OCC)CC3)C2=O)cc1 (stereo not given),-4,-1,43*,9
O=[N+]([O-])c1cccc(COc2ccc(CN3CCCCC3)cc2)c1,-5,7,21*,1
COc1ccc(N(C(=O)CS(=O)CC(=O)Nc2ccc(F)cc2)C(C(=O)NC2CCCCC2)c2cccs2)cc1 (stereo not given),15*,0,-2,-2
Nc1nc2c(ncn2[C@@H]2O[C@H](CNC(=O)[C@H](N)Cc3cncn3COCc3ccccc3)[C@@H](O)[C@H]2O)c(=O)[nH]1,0,2,-1,2
Cc1[nH][nH]c(=O)c1C(c1ccc(-c2ccc(F)cc2)o1)c1c(C)[nH][nH]c1=O,25*,-6,13,22*
Cc1cc(NC(=S)Nc2ccc(C)c(Cl)c2)n[nH]1,11,1,-2,24*
CCN(CC)CC(C)OC(=O)COc1ccc(OC)cc1 (stereo not given),3,-3,24*,-3
O=C(OCC(=O)N1CCCC1=O)c1ncc(Cl)c(Cl)c1Cl,4,3,-2,-3
CCOC(=O)N1CCN(C2=C(NS(=O)(=O)c3ccccc3)C(=O)c3ccccc3C2=O)CC1,22*,-9,-2,13
O=C1NCCCC2c3c(cc(Br)c(O)c3Br)OC12N1CCCCC1 (stereo not given),-1,-4,-9,79*
COc1ccc2[nH]c3c(c2c1)CCNC3c1ccc([N+](=O)[O-])o1 (stereo not given),3,-9,-3,23*
SMILES,LEDGF integ inh,MBD2 DNA inh,UHRF1 MBD2 ctr,PRMT1 FP inh
COc1ccc(OC)c(/C=N/NC(=O)c2ccc(N(C)S(=O)(=O)c3ccccc3)cc2)c1,2,5,2,2
COc1cc(/C=C2\C(=O)N(CCC#N)N=C2C)ccc1OCC(=O)Nc1ccccc1,9,3,12,0
S=c1[nH]c2ccc(Cl)cc2s1,-4,-1,-2,18
Cn1ncc2c(c(SCc3ccc(Cl)cc3Cl)nn2C)c1=O,7,7,9,22*
CCC(NC(=O)CC[C@H]1O[C@@H](n2cc(C)c(=O)[nH]c2=O)C[C@@H]1O)c1ccccc1 (stereo not given in full),1,0,-2,1
O=C(NCCCNc1ccc(C(F)(F)F)cc1[N+](=O)[O-])c1ccc(Cl)cc1,4,0,52*,-2
Nc1cnccc1Oc1cccc(C(F)(F)F)c1,-2,0,3,1
CN(C)C1(CNC(=O)c2cccc(S(=O)(=O)NCc3ccccc3)c2)CCCCC1,0,-1,-1,-5
COC(=O)[C@@]1(Sc2ccc(C)cc2)CC(=O)N[C@@H]1c1ccc(C(F)(F)F)cc1,-2,8,23*,1
COc1ccc(C2CCc3cc4c(cc3C2=NO)OCO4)cc1OC (stereo not given),2,-1,-2,0
Cc1cc(C)cc(N(CC(=O)NC2CCCC2)C(=O)CNC(=O)c2cccs2)c1,2,0,2,0
COc1ccccc1CNc1ccc([N+](=O)[O-])cc1C,2,0,48*,-1
O=C(CCNC(=O)C1CCN(S(=O)(=O)c2ccc(F)cc2)CC1)NCc1ccccn1,1,0,-1,-2
Cc1ccc(-n2ccnc(SCC(=O)NC3CCCC3)c2=O)cc1Cl,-2,2,-4,15
CN(CC(=O)Nc1c(Cl)cccc1Cl)C(=O)CNC(=O)c1ccco1,-1,5,-2,-4
COc1ccc(OC)c(NC(=O)C(C)N2c3cccc4cccc(c34)S2(=O)=O)c1 (stereo not given),30*,-6,3,-5
CCO/C(C)=N/Oc1cnc2ccccc2c1,-1,1,-2,2
CC1=CC(c2ccccc2)n2nc(N3C(=O)c4ccccc4C3=O)nc2N1 (stereo not given),-2,-5,-3,-3
CCn1c(SCC(=O)c2ccc(-c3ccccc3)cc2)nnc1-c1ccccc1OC,6,-5,-3,-2
CCN1C=C(Cc2ccccc2C)C2=C(C1)C(c1ccccc1C)C(C#N)=C(N)O2 (stereo not given),2,3,-2,6
C[C@H](CO)N1C[C@H](C)[C@@H](CN(C)S(=O)(=O)c2cccc(F)c2)Oc2ncc(Br)cc2C1=O,3,-7,-2,-1
Cc1cc(C)c(S(=O)(=O)N2CCN(C(=O)c3cc(=O)[nH]c4ccccc34)CC2)c(C)c1,0,-2,-1,-1
CC(=O)c1sc(NC(=O)c2ccccc2F)nc1-c1ccccc1,-2,3,-1,3
Cc1ccn2c(Cc3ccccc3)c(-c3ccccc3)nc2c1,2,8,21*,5
